# High-throughput results deposited in PubChem BioAssay by National Center for Advancing Translational Sciences (NCATS).
# An excerpt weighted towards active compounds, which were near 6.6% of everything screened.
# KB-3-1 tox = kills parental KB-3-1 adenocarcinoma cells | KB-3-1 viability, CellTiter-Glo ATP luminescence, 72 h | Potency, µM (top dose mostly 46.1 µM), actives largely listed as cytotoxic | 400,000 tested, 1.4% active; note: % is set by controls: 0 for no effect and ±100 for the full control effect; nearly all actives have a fitted effect of over 60% in size
#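 KB-3-1 cells, DMEM (no phenol red) + 10% FBS; compound by pin transfer, 72 h, 37 °C. Readout: CellTiter-Glo luminescence after 10 min. Data normalized, curve-fitted.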
# HepG2 tox = HepG2 cytotoxicity, counter-screen for TGF-b inhibitors. HepG2 CAGA-GFP viability, ATP luminescence, 18 h. Potency, µM (series often up to 46.1 µM), for the others: at the highest dose activity change, negative = cytotoxicity, usual class: cytotoxic. 410,000 tested, 0.76% active
#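 HepG2 CAGA-GFP cells (1000/well, DMEM with 1% FBS) received compound, then TGF-beta at 500 pg/mL final, and were incubated 18 hours at 37 degrees C. Viability was read by CellTiter-Glo luminescence. Media-only wells were set as complete cell-killing and DMSO as no toxicity.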
# HT1080-NT tox = kills 2HG-producing HT-1080-NT fibrosarcoma cells | HT-1080-NT fibrosarcoma viability, CellTiter-Glo ATP luminescence, 48 h | Potency, µM (titrated, usually from 46.1 µM), for inactives: top-dose activity, negative = less viability, most hits filed as cytotoxic | 360,000 tested, 1.6% active | AID 686970;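 note: NT is the 2HG producing partner of a matched IDH1 knockdown line; 0% = DMSO-treated cells and -100% = media-only wells without cells; nearly all actives have a fitted effect of over 55% in size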
#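 HT-1080-NT fibrosarcoma cells (2HG-overproducing), 750 cells/well in RPMI with 5% FBS, dosed after 2 h and incubated 48 h at 37C. CellTiter-Glo luminescence normalized to DMSO and no-cell wells; concentration-response curves fitted and classed.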
# HT1080 IDH1KD tx = kills HT-1080 cells with IDH1 knockdown. AID 686971. 360,000 tested, 2% active. Potency, µM (titrated, usually from 46.1 µM), for inactives: top-dose activity, negative = toxicity, actives largely listed as cytotoxic. HT-1080 IDH1 knockdown viability, ATP luminescence, 48 h;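 note: 0% = DMSO wells and -100% = cell-free medium wells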
#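 In this qHTS, HT-1080 cells depleted of IDH1 are exposed for 48 h at 37 °C to compound titrations. Toxicity is scored from CellTiter-Glo luminescence, with DMSO as full viability and medium alone as none.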
# KB-V1 MDR tox = kills drug-selected multidrug resistant KB-V1 cells. Potency, µM (top dose mostly 46.1 µM), usual class: cytotoxic. AID 1347076. KB-V1 MDR cells viability, CellTiter-Glo, 72 h. 400,000 tested, 3.4% active; note: % is set by controls: 0 for no effect and ±100 for the full control effect; nearly all actives have a fitted effect of over 60% in size
#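 KB-V1, DMEM (no phenol red) + 10% FBS; cpd pin-transferred, titration series; 72 h, 37 degrees C; CellTiter-Glo, luminescence. Data normalized, curve-fit.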
# TGFb SMAD3 inh = blocks TGF-b signaling | Potency, µM (highest dose often 46.1 µM), inactives show at the highest dose activity, negative = inhibition, hits mostly inhibitors | HepG2 CAGA-GFP TGF-b/SMAD3 reporter, GFP fluorescence, 18 h; TGF-beta stimulated, 500 pg/mL final | AID 588855 | 410,000 tested, 1.2% active; note: % is set by controls: 0 for no effect and ±100 for the full control effect; nearly all actives have a fitted effect of over 65% in size
#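 Cell-based qHTS in HEPG2 carrying a CAGA-GFP Smad reporter; compounds added before 500 pg/mL final TGF-beta, 18 h incubation at 37 degrees C, GFP fluorescence quantified per cell by imaging cytometry.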
# * hit, by the source's call; i = inactive; ? = inconclusive; / = no result given; [ ] = another dose, or the depositor's remark. Calls come from the whole dose curve; as a rule, active = well fitted curve in the direction sought with a large enough effect; inconclusive = small, poorly fitted or top-dose-only effect, or another doubt; inactive = no such curve, though single readings can be large; an effect the other way counts as inactive or inconclusive. Potency is the fitted concentration of half-maximal effect.
SMILES,KB-3-1 tox,HepG2 tox,HT1080-NT tox,HT1080 IDH1KD tx,KB-V1 MDR tox,TGFb SMAD3 inh
CC(=O)Nc1ccc(-c2ccnc3c2CC(C(=O)NCc2ccco2)O3)cc1 (centres undefined),0.52µM*,-18%,?,?,i,-16%
Cc1ccc(S(=O)(=O)NC(Cc2ccccc2)C(=O)NN)cc1 (centres undefined),i,5%,11%,0%,i,13%
COc1ccccc1N1CCN(C(=O)CSc2nc3ccccc3nc2Cc2ccccc2)CC1,i,-18%,/,/,i,-8%
CC[C@@H]1[C@H]2CCCC(=O)N3CC[C@@H](C[C@@H]1OC(=O)Nc1ccc4c(c1)OCO4)[C@@H]23,i,-15%,/,/,i,-23%
NCCNc1cc(N2CCCC2)ccc1[N+](=O)[O-],i,-6%,0%,-4%,i,-17%
Cc1ccc(O)c(Cc2cc(C)cc(Cc3cc(C)ccc3O)c2O)c1,?,-89%,-18%,?,i,22µM*
CCN1C(=O)/C(=C2/Sc3ccccc3N2CC)S/C1=N\c1ncn[nH]1,i,-18%,-14%,-2%,23µM*,18%
O=C(Nc1ccc2nc(-c3ccco3)c(-c3ccco3)nc2c1)N1CCCC1,/,-2%,/,/,/,?
O=C(Nc1ccccc1)c1cccc(-c2nnc(-c3ccccc3)o2)c1,i,-16%,9%,8%,i,-7%
CN(C)c1ccc(C=c2c3cc(O)ccc3n3c2cc(-c2ccccc2)[n+]3C)cc1,?,-58%,-27%,?,?,11µM*
CCc1ccccc1NNC(=O)c1cc(C)on1,i,-31%,-14%,-23%,i,-27%
CC1(C)CC(=O)c2sc(N3CCCCC3)nc2C1,i,-11%,3%,1%,i,30%
Cc1cccc(NC(=O)c2sc3nc(-c4ccccc4)cn3c2C)c1C,/,1%,/,/,/,-5%
N#Cc1ccc(CN2CCN(C(=O)c3ccccc3)CC2)c(Cl)c1,i,-16%,1%,13%,21µM*,21%
Nc1ccc(S(=O)(=O)NC2(C(F)(F)F)NC(=O)N(c3cccc(Cl)c3)C2=O)cc1 (centres undefined),i,-5%,/,/,i,?
CCn1c(NC(=O)c2ccc(F)cc2)c2ccccc2nc1=O,?,2%,2%,1%,10µM*,0%
Cc1ccc(C)c(C(=O)COC(=O)c2ccccc2N2C(=O)C3C4CCC(C4)C3C2=O)c1 (centres undefined),i,-1%,0%,-3%,4.1µM*,-11%
O=C(c1cc(N2C(=O)C3C4CCC(C4)C3C2=O)ccc1Cl)N1CCN(c2ccccc2F)CC1 (centres undefined),?,-9%,-6%,-2%,4.1µM*,-18%
CCOC(=O)c1cc(-c2ccc(OC)cc2)n(CCC(=O)Nc2ccccc2OC)c1C,i,-29%,/,/,i,1%
COc1ccc(C(=O)NCC(c2ccccc2)c2ccccc2)cc1S(=O)(=O)N1CCOCC1,i,1%,3%,-2%,8.2µM*,11%
CC(=O)O[C@H]1[C@H](O)[C@H](Oc2c(O)c(C)c3c4c2[C@@H](C)CC[C@@H]4[C@@H](C)C[C@H]3C=C(C)C)O[C@@H](C)[C@H]1O,i,-114%,?,?,i,11µM*
CC(/C=C/c1ccccc1)=N\NC(N)=S,?,-10%,3%,-14%,18µM*,?
COc1ccc(C)cc1NC(=O)CNC(c1ccccc1)c1ccc(C)cc1 (centres undefined),4.6µM*,-11%,?,5.2µM*,i,?
